A short description of test [1]: qHTS Assay for Identifying Gametocytocidal Compounds (AID 743244). Also: potency is read from the fitted curve at half-maximal effect.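 As to max response: % is scaled to controls: 0 for no effect and ±100 for the full control effect; actives lower the fluorescent signal which means gametocytes are killed.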 Conditions: P. falciparum 3D7 stage III-V gametocytes, alamarBlue, 72 h; max response: stronger effect = lower value. In a few lines: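 Late gametocytes (III–V), P. falciparum 3D7; 72 h drug, then 24 h alamarBlue; resazurin reduction read by fluorescence.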
For orientation: In qHTS, concentration-response curves come from the screen itself.

Test [2] can be described thus: qHTS assay for measurement of the activity of small molecule inhibitors on Zika virus induced Caspase-3 activity in human iPSC derived neural progenitor cells (hNPCs) (AID 1224857). Also: % of control where 0% means no effect; nearly all actives have a fitted effect of over 65% in size. The method in brief:
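Caspase-3/7 induction by a 6-hour ZIKV infection was quantified with a luminescent Caspase-Glo 3/7 reagent incubated 30 minutes at room temperature. Compounds were preincubated with hNPCs for 1 hour; inhibition was calculated against uninfected and infected control wells.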

A short description of test [3]: qHTS assay for measurement of the activity of small molecule inhibitors on Zika virus induced Caspase-3 activity in human astrocytoma cells (AID 1224859).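 Also: plate controls were ZIKV-infected untreated cells for no effect and uninfected cells for full effect.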 In a few lines:
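In SNB-19 cells plated at 250 cells/well and grown 16-20 h, compounds were applied 1 h before ZIKV (2 FFU/cell). Six hours later caspase-3/7 luminescence was recorded.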

The nature of test [4]: Natriuretic polypeptide receptor (hNpr1) antagonism - Pilot counterscreen GloSensor control cell line (AID 1347045; calls by dose curve; also: potency is read from the fitted curve at half-maximal effect). In a few lines:
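The SNP-driven cGMP luminescence signal (50 uM, 20 min, room temperature) was measured in GloSensor HEK293 control cells. Compounds were tested as a LOPAC titration series and preincubated for 30-50 min.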
In general terms: A counterscreen serves to expose hits that act by an unwanted route or on another target.

In test [5] the target is Atrial natriuretic peptide receptor 1 (Homo sapiens) (UniProt P16066). Briefly: Natriuretic polypeptide receptor (hNpr1) antagonism - Pilot screen (AID 1347049; calls by dose curve;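 also: HEK293 cells with hNpr1 and GloSensor cGMP luciferase stimulated by 0.1 nM hNppA; agonist-evoked cGMP luminescence read 20 min after hNppA addition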; also: potency is read from the fitted curve at half-maximal effect). The method in brief: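 Cells expressing receptor plus cGMP biosensor are seeded and incubated overnight at 37C, then loaded with GloSensor reagent (2% final) at room temperature for 2 h. Library compounds go on for 30 min. A pre-read precedes agonist (hNppA, 0.1 nM final) and a 20-min readout.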

Test [6] deals with Atrial natriuretic peptide receptor 2 (Homo sapiens) (UniProt P20594). Briefly: Natriuretic polypeptide receptor (hNpr2) antagonism - Pilot subtype selectivity assay (AID 1347050; calls by dose curve; also: potency is read from the fitted curve at half-maximal effect). The method in brief: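 Read-out: GloSensor luminescence (CCD imager), baseline vs post-stimulation. HEK293 cells expressing hNpr2; compounds pre-incubated 30-50 min at ambient temperature; hNppC 1 nM final, 20 min.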

Test [7] in a line: NS1 protein of Zika virus - qHTS assay to identify small molecule inhibitors in human HEK 293 cells (AID 1347053).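 Also: plate controls were infected untreated cells for no effect and uninfected cells for full effect; nearly all actives have a fitted effect of over 55% in size.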 In a few lines: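 Compound-treated (1 h pre-infection) HEK 293 cells infected with ZIKV MR766, MOI = 0.5; after 24 h at 37 C, NS1 read by TR-FRET; data normalized to uninfected and infected controls.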
The nature of test [8]: qHTS assay to identify small molecule inhibitors of chordoma cells - UCH-1 (AID 1259355). Also: % is scaled to controls: 0 for no effect and ±100 for the full control effect; nearly all actives have a fitted effect of over 55% in size. The method in brief: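 A 48hr growth-inhibition format: each drug tested at 15 concentrations together with added auranofin, camptothecin, doxorubicin, rubitecan and topotecan, with cell viability quantified as CellTiter-Glo luminescence.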
Test [9] can be described thus: qHTS assay to identify small molecule inhibitors of chordoma cells - UCH-2 (AID 1259356). Also: % is scaled to controls: 0 for no effect and ±100 for the full control effect.
Test [10] in a line: P-glycoprotein substrates identified in KB-8-5-11 adenocarcinoma cell line, qHTS therapeutic library screen (AID 1346987). Also: % is scaled to controls: 0 for no effect and ±100 for the full control effect; nearly all actives have a fitted effect of over 65% in size. The method in brief:
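Human cervical adenocarcinoma KB-8-5-11 cells, selected in colchicine to over-express P-gp and assayed without it, were exposed for 72 h to titrated compounds. An ATP-based luminescent viability signal gave AC50.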

Test [11] is described as follows: qHTS profiling of the MIPE4 collection as inhibitors of Plasmodium falciparum (3D7) proliferation (AID 743344; call rule not given here). The settings on record: P. falciparum 3D7 in erythrocytes, SYBR Green DNA fluorescence, 72 h; at 28.5 µM (top of the series). The method in brief:
(§1)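 Parasite DNA was quantified by SYBR Green I fluorescence (ex 485, em 535 nm) after overnight lysis in saponin/Triton buffer at room temperature. Cultures at 0.3% parasitemia and 2.5% hematocrit were first exposed to compound for 72 h at 37 C; signals were normalised to artemisinin (0.29 uM) and vehicle wells.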

The nature of test [12]: qHTS profiling of the MIPE4 collection as inhibitors of Plasmodium falciparum (DD2) proliferation (AID 743345; call rule not given here). The settings on record: P. falciparum Dd2 in erythrocytes, SYBR Green DNA, 72 h; at 28.5 µM (top of the series). In a few lines: as §1
The nature of test [13]: qHTS profiling of the MIPE4 collection as inhibitors of Plasmodium falciparum (DD2) proliferation (Rep 2) (AID 743346; call rule not given here). The settings on record: P. falciparum Dd2 in erythrocytes, SYBR Green DNA, 72 h; at 28.5 µM (top of the series). The method in brief:
as §1

Test [14] in a line: qHTS profiling of the MIPE4 collection as inhibitors of Plasmodium falciparum (HB3) proliferation (AID 743347; call rule not given here;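 also: plate controls were DMSO vehicle wells for no effect and artemisinin wells for full effect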). Conditions: P. falciparum HB3 in erythrocytes, SYBR Green DNA, 72 h; at 28.5 µM (top of the series). In a few lines:
as §1

Test [15] can be described thus: qHTS profiling for inhibitors of Plasmodium falciparum (3D7) proliferation (AID 743322).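 Also: infected erythrocytes exposed to compound for 72 h before lysis; 100% = DMSO vehicle wells and 0% = 0.29 µM artemisinin.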 Conditions: P. falciparum 3D7 proliferation; at 28.7 µM (top of the series). In a few lines: as §1
Test [16] can be described thus: qHTS profiling for inhibitors of Plasmodium falciparum (DD2) proliferation (AID 743323; call rule not given here). The settings on record: lower = more inhibition; at 28.7 µM (top of the series). The method in brief: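 Parasite proliferation measured via DNA-dye fluorescence, as uninfected erythrocytes lack DNA. Cultures at 0.3% parasitemia and 2.5% hematocrit incubated 72 h with compound; signal scaled between vehicle and 0.29 uM artemisinin wells.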

The nature of test [17]: qHTS profiling for inhibitors of Plasmodium falciparum (HB3) proliferation (AID 743324).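 Also: 100% = DMSO vehicle wells and 0% = artemisinin-treated control wells.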 Conditions: Plasmodium falciparum HB3 blood-stage proliferation; at 28.7 µM (top of the series). The method in brief: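 SYBR Green fluorescence (485 ex/535 em) of lysed cultures, incubated overnight at room temperature in the dark, quantifies parasite DNA. Infected erythrocytes at 0.3% parasitemia and 2.5% hematocrit were exposed 72 h; values normalized to DMSO and 0.29 uM artemisinin controls.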

Values joined by “and” are separate entries in the source; they are usually repeats but may differ in a detail not shown here. Identical values can stand only once. Inconclusive results are not listed. Active and inactive are the calls of the source. Unless noted, calls follow the shape of the dose curve; as a rule, active = well fitted curve in the direction sought with a large enough effect; inconclusive = small, poorly fitted or top-dose-only effect, or another doubt; inactive = no such curve, though single readings can be large; an effect the other way counts as inactive or inconclusive.

Sequence of Atrial natriuretic peptide receptor 1 (Homo sapiens) (P16066 whole entry, looked up): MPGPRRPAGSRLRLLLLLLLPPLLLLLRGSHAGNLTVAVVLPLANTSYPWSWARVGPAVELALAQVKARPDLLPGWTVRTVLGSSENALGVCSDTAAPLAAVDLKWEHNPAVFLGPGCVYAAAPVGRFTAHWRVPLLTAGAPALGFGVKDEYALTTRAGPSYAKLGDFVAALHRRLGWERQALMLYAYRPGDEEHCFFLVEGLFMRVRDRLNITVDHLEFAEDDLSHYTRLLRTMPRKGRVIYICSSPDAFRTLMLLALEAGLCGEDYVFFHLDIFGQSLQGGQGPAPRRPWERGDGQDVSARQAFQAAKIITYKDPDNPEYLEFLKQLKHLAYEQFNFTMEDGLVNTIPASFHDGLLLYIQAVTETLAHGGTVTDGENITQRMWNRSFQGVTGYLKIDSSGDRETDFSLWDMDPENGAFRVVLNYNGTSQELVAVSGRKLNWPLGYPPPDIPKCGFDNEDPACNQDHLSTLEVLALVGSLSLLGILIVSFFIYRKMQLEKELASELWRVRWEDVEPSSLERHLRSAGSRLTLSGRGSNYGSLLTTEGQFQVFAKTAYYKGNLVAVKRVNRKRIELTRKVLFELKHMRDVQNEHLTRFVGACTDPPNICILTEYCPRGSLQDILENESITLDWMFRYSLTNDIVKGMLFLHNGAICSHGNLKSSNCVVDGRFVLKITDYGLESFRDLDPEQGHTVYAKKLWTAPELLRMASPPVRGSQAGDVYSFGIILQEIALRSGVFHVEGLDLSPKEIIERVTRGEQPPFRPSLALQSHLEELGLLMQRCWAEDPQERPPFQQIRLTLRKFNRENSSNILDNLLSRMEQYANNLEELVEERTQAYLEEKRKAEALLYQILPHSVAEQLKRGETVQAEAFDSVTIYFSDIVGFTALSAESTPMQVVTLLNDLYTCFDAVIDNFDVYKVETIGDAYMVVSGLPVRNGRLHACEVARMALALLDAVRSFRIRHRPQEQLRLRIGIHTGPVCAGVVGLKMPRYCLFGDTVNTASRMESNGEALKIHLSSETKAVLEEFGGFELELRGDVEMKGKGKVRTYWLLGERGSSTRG
Sequence of Atrial natriuretic peptide receptor 2 (Homo sapiens) (P20594 whole entry, looked up): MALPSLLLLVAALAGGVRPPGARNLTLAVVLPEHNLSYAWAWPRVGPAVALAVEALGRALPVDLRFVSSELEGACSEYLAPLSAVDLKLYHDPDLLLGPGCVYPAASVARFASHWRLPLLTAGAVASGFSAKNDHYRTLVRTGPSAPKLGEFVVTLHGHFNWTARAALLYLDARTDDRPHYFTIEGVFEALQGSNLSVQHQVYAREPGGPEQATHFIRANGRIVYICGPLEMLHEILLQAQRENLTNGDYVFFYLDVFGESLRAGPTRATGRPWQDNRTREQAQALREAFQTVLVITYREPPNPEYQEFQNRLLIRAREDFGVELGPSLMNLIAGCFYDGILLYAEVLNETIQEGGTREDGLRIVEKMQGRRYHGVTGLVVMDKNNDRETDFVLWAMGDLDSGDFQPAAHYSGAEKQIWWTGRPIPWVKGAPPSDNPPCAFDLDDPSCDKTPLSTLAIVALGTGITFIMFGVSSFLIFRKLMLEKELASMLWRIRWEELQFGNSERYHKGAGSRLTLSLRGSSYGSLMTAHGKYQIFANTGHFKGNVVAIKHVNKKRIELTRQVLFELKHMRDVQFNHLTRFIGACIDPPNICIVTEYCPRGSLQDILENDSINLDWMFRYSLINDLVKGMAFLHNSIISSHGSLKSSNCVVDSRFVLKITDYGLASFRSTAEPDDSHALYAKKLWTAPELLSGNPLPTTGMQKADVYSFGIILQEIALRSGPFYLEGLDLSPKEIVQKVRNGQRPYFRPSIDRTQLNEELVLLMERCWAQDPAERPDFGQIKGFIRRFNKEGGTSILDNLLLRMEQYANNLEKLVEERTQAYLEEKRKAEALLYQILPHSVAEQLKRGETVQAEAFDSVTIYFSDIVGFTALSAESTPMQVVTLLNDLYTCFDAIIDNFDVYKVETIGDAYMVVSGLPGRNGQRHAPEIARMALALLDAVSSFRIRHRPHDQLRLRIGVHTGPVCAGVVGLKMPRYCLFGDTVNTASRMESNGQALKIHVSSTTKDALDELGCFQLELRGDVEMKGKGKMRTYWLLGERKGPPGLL

Turning to `c1ccc2c(c1)[I+]c1ccccc1-2`, the Potency in test [1] was 166 nM (active); in [4], 4140 nM (active); in test [5], 3010 nM (active); in test [6] it was 927 nM (active). In test [2], the Potency entry was “inactive”. In addition, the outcome in [3] was inactive.

With `NC(=O)c1ccc(OCC(O)CN2CC=C(c3ccc(F)cc3)CC2)cc1` (stereo not drawn), the max response in test [1] is 10.4% (inactive). The Potency result in [2], in test [4], in [5] and in test [6] was “inactive” in each case. In addition, the compound was classed as inactive in test [3] and in [7].

As for `C=CCN(C1=NCCN1)c1c(Cl)cccc1Cl`, in [1], the max response was -1.3% (inactive) and 35.7% (inactive). Further, the compound was classed as inactive in [3]. Moreover, the Potency result in test [8], in test [9], in test [10], in test [4], in [5] and in [6] was “inactive” in each case.

For the compound `CN(C(=O)Cc1ccc(Cl)c(Cl)c1)C(CN1CCCC1)c1cccc(OCC(=O)O)c1` (stereo not drawn), the max response in test [1] is 13% (inactive). For the same compound, the Potency result in test [2], in [5] and in [6] was “inactive” throughout. The result in [3] and in test [7] was inactive.

For `NC(=O)COc1c(F)cc(SCCNS(=O)(=O)c2ccccc2)cc1F`, the max response in test [1] is 9.54% (inactive). The Potency result in test [2], in [5] and in [6] was “inactive” throughout. The outcome in test [3] and in [7] was inactive.

Regarding `Nc1ccc(CCN2CCN(c3cccc(C(F)(F)F)c3)CC2)cc1`, the max response in test [1] was 14.5% (inactive). For the same compound, the Potency result in test [2], in test [5] and in test [6] was “inactive” throughout. Besides, the result in [3] and in [7] was inactive.

In the case of `O=C(NC1CN2CCC1CC2)c1cc2ccoc2cn1` (stereo not drawn), the Potency result in [2] is “inactive”. In addition, the outcome in [7] was inactive.

On to `Oc1ccc2c3c1O[C@H]1c4[nH]c5ccccc5c4C[C@@]4(O)C(C2)N(CC2CC2)CCC314` (stereo partly drawn), for which the parasite growth, % of DMSO control in test [11] turned out to be 5.78%. In test [12], this compound had a parasite growth remaining, % of DMSO control (lower = more inhibition) of 28.3%. Moreover, the parasite growth, % of control (lower = inhibition) in [13] is 12.6%. In [14], this compound registered a growth, % of control of 5.24%. Further, the Potency entry in [2], in test [5] and in [6] was “inactive” each time. Besides, the outcome in test [3] and in [7] was inactive.

In the case of `C[N+]1(C)[C@@H]2CC(OC(=O)[C@H](CO)c3ccccc3)C[C@H]1[C@H]1O[C@@H]12` (stereo partly drawn), the parasite growth remaining, % of DMSO control (lower = more inhibition) in test [12] is 91.7%. Besides, the growth, % of control in test [14] amounted to 86.8%. For the same compound, the Potency entry in test [2] is “inactive”.

As to `CC(=O)c1c(O)c(C)c(O)c(Cc2c(O)c3c(c(C(=O)/C=C/c4ccccc4)c2O)OC(C)(C)C=C3)c1O`, the max response in test [1] is 17.7% (inactive). For the same compound, the remaining parasite growth % (stronger effect = lower value) in test [15] is -0.946%. The activity, percent of control in test [16] is -0.827%. For the same compound, the remaining proliferation (% of control), lower = more inhibition in test [17] was -2.57%. Moreover, the Potency entry in test [2] and in [5] was “inactive” each time. For the same compound, in test [3], the outcome was inactive.

For the compound `NC(C(=O)O)c1cc(=O)[nH]o1` (stereo not drawn), in test [1], the max response is 7.64% (inactive). Besides, the Potency result in test [2], in test [5] and in test [6] was “inactive” throughout. Moreover, the compound was classed as inactive in test [3] and in test [7].

Regarding `O=c1ccc2[nH]cc(C3=CCNCC3)c2[nH]1`, the Potency result in [2] is “inactive”. Also, the compound was classed as inactive in test [7].

As for `[Cl-].[Cl][Pt].[NH2-].[NH2-].c1ccncc1`, the Potency entry in [2] was “inactive”. For the same compound, the outcome in test [7] was inactive.

As for `C[C@]12Cc3cn4c(nc3C=C1CCC1C2CC[C@@]2(C)[C@H]1CC[C@@]2(O)C#N)nc1ccccc14` (stereo partly drawn), in test [2], the Potency entry is “inactive”. In addition, the result in test [3] and in [7] was inactive.

The values are drawn from PubChem BioAssay (NCATS).
